D2 PAM-1 = potentiates the human D2 dopamine receptor allosterically; P14416; DiscoveRx D2 beta-arrestin cells, luminescence, 90 min; 100% = 57 uM dopamine signal; potentiation, % (no concentration beside the values); 0.23% of 360,000 active; AID 624464; in the data active = potentiation above about 50%
Target sequence (P14416 whole entry, looked up): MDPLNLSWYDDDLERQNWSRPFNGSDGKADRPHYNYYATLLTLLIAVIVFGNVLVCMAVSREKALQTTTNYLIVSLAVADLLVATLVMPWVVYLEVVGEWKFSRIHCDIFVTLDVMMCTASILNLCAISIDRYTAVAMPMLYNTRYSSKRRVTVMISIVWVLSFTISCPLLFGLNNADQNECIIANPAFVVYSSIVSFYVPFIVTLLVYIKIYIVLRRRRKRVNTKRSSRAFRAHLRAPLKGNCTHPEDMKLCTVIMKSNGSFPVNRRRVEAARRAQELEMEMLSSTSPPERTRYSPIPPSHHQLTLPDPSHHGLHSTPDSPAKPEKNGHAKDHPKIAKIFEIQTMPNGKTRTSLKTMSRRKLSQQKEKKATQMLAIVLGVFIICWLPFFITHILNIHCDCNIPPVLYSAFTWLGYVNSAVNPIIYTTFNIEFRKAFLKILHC
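PathHunter D2 cells, attached overnight at 37 deg C, received compound in DMSO plus dopamine at EC20 (50 nM final) for 90 min at 37 deg C. Beta-arrestin recruitment was read as luminescence after 1 h with detection reagent at ambient temperature.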
D2 PAM-2 = positively modulates the human D2 dopamine receptor allosterically | HEK293 T-REx D2, calcium flux, EC20 dopamine potentiation | 0.34% of 340,000 active | P14416 | AID 485347 | potentiation, % at 10 µM;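 active = potentiation over 3 SD above the plate norm, cut at about 30% in these data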; note: 0% is about no effect
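Primary screen. Calcium kinetics in induced HEK293 T-REx D2 cells: compound pre-addition 180 s, EC20 dopamine, 180 s more.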
D2 antagonist = D2 dopamine receptor (human) antagonism; P14416; HEK293 TREx D2 cells, calcium flux, dopamine EC80; inhibition, % at 10 µM; 2% of 340,000 active; AID 485344; in the data active = inhibition above about 30%; inactive = below that, where a call was filed; note: 0% is about no effect
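Compounds are added to dye-loaded, induced HEK293 T-REx cells coupled to calcium release via D2; after a 3 min kinetic read an EC80 dopamine stimulus is given and fluorescence is recorded for 3 more min.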
D2 ag-1 = agonists of human D2 dopamine receptor | P14416 | 0.53% of 340,000 active | activation, % at 2 µM | HEK293 T-REx D2 cells, calcium flux agonist mode;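 active = activation over 3 SD above normal in the single-dose calcium agonist read, cut at about 30% in these data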; note: 0% is about no effect
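In this primary screen, compounds producing a positive calcium signal within 180 s of addition to tetracycline-induced, force-coupled HEK293 Trex D2 cells are flagged; cells are dye-loaded with a no-wash calcium kit beforehand.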
D2 ag-2 = activates the human D2 dopamine receptor; P14416; DiscoveRx PathHunter D2 beta-arrestin, luminescence, 90 min; 100% = 57 uM dopamine signal; activation, % (test concentration not listed); 0.084% of 360,000 active; in the data active = activation above about 40%
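DiscoveRx PathHunter D2 beta-arrestin cells (2,100/well) attached overnight, then compound-stimulated 90 min at 37 C in HBSS/10 mM HEPES/0.1% Tween-20 buffer; beta-galactosidase complementation read by luminescence after 1 h at ambient temperature. Dopamine 57 uM final (EC100) as control.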
* hit, by the source's call. Compounds with a hit are over-represented: about 2.4% of the library has one in this group of screens.

`C(=N\Nc1nc(-c2ccccc2)cs1)/c1ccncc1` gave D2 PAM-1 -5, D2 PAM-2 -5, D2 antagonist -15, D2 ag-1 1 and D2 ag-2 4.
Screening CCC(O)(CCN1CCCCC1)c1ccccc1 (configuration not stated) returned D2 PAM-1 -14, D2 PAM-2 -2, D2 antagonist -4, D2 ag-1 0 and D2 ag-2 -3.
For C=C(C)Cn1c2ccc(NC(=S)NCc3ccccc3F)cc2c(=O)n1C the results were D2 PAM-1 -6 and D2 ag-2 103*.
COc1ccc2c(c1)CC(N1CCN(C)CC1)c1cc(OC)ccc1S2 (configuration not stated) was read as D2 PAM-1 -23 and D2 ag-2 -6.
`Cc1cc(OCCN2CCOCC2)ccc1Cl` gave D2 PAM-1 -7, D2 PAM-2 -2, D2 antagonist 46*, D2 ag-1 0 and D2 ag-2 5.
COC(=O)[C@H](C)NC(=O)NC1CCN(Cc2ccccc2)CC1 was read as D2 PAM-1 -20, D2 PAM-2 -11, D2 antagonist 50*, D2 ag-1 0 and D2 ag-2 -2.
CCCCNC(=O)Cc1coc2ccc3ccccc3c12 was read as D2 PAM-1 -4, D2 PAM-2 33*, D2 antagonist -9, D2 ag-1 1 and D2 ag-2 0.
Cc1ccc(C)c(Cn2nc3c4ccccc4n(Cc4ccccc4)cc-3c2=O)c1 was read as D2 PAM-1 -6, D2 PAM-2 5, D2 antagonist 30*, D2 ag-1 0 and D2 ag-2 -4.
COc1ccc(C(CNC(=O)COc2ccc(Cl)c(C)c2)N2CCOCC2)cc1 (configuration not stated) was read as D2 PAM-2 -18 and D2 ag-1 1.
`Cc1nn(C)c2c1c(-c1ccccc1)cc(=O)n2CC(=O)NC(C)c1ccccc1` (configuration not stated) gave D2 PAM-2 -9 and D2 ag-1 1.
For CCOC(=O)c1c(C)[nH]c(N=Nc2ccccc2)c1C the results were D2 PAM-1 -13, D2 PAM-2 5, D2 antagonist 67*, D2 ag-1 -1 and D2 ag-2 -4.
For C[C@H](O)[C@@H]1C(=O)N2CCc3ccc(N4CCN(C)CC4)cc3[C@@H]2C[C@@H]1N(C)C(=O)c1ccco1 the results were D2 PAM-1 -1 and D2 ag-2 -10.
CCN1CCN(CCCN(Cc2ccco2)C(=S)Nc2cc(Cl)ccc2C)CC1 was read as D2 PAM-1 -14, D2 PAM-2 -19, D2 antagonist 42*, D2 ag-1 -2 and D2 ag-2 -9.
Screening O=C(Nc1ccc(C(O)c2ccccc2)cc1)[C@@H]1O[C@H](CO)[C@@H](O)[C@H]1O (some centres not stated) returned D2 PAM-1 -5 and D2 ag-2 -1.
`Cn1nccc1NC(=O)Nc1ccc(Cl)cc1` gave D2 PAM-1 -1, D2 PAM-2 -10, D2 antagonist 43*, D2 ag-1 0 and D2 ag-2 -1.
`COC(=O)c1ccc(NC(=S)Nc2ccc(O)cc2)cc1` gave D2 PAM-1 -3, D2 PAM-2 9, D2 antagonist -5, D2 ag-1 1 and D2 ag-2 7.
CCCCCOc1ccc(C(=O)Nc2ccc(N3CCOCC3)cc2N2CCOCC2)cc1 was read as D2 PAM-1 -2, D2 PAM-2 78*, D2 antagonist -12, D2 ag-1 0 and D2 ag-2 -2.
O=C1c2cccc3c(O)ccc(c23)C(=O)N1Cc1ccccc1 was read as D2 PAM-1 17, D2 PAM-2 -19, D2 antagonist 34*, D2 ag-1 101* and D2 ag-2 8.
Cn1c(=S)[nH]c2scc(-c3cccs3)c2c1=O was read as D2 PAM-1 67* and D2 ag-2 14.
CCOC(=O)c1c(C)[nH]c(C)c1S(=O)(=O)N1CCCC(C(=O)N2CCN(c3ccccc3F)CC2)C1 (configuration not stated) was read as D2 PAM-2 -9 and D2 ag-1 1.
For CCC1CCCCN1S(=O)(=O)c1cc(C(=O)Nc2ccc(C)c(F)c2)ccc1F (configuration not stated) the results were D2 PAM-2 5.
For CCOc1ccc(Cn2c3ccc(OC)cc3c3nc4ccccc4nc32)cc1 the results were D2 PAM-1 9, D2 PAM-2 3, D2 antagonist 5, D2 ag-1 2 and D2 ag-2 1.
`C=CCNC(=O)c1ccccc1NC(=O)COc1ccccc1` gave D2 PAM-1 -6, D2 PAM-2 -2, D2 antagonist 59*, D2 ag-1 0 and D2 ag-2 -2.
O=C(c1cc([N+](=O)[O-])ccc1Cl)N1CCN(c2ccc([N+](=O)[O-])cc2)CC1 was read as D2 PAM-1 7, D2 PAM-2 7, D2 antagonist 41*, D2 ag-1 0 and D2 ag-2 8.
For COc1ccc(C2=Nn3c(nnc3-c3ccccc3)SC2)cc1OC the results were D2 PAM-1 -3, D2 PAM-2 23, D2 antagonist -3, D2 ag-1 1 and D2 ag-2 -2.
Cn1c(N2CCN(c3ccccn3)CC2)nc2c1c(=O)n(Cc1ccccc1Cl)c(=O)n2C was read as D2 PAM-1 -16 and D2 ag-2 -2.
Screening O=c1[nH]c(/C=C/c2ccc([N+](=O)[O-])cc2)c([N+](=O)[O-])c(=O)[nH]1 returned D2 PAM-1 52*, D2 PAM-2 -2, D2 antagonist 3, D2 ag-1 0 and D2 ag-2 inconclusive.
Screening CCOC(=O)C1CCCN(C(=O)c2cc(-c3ccc(F)cc3)nc3ccccc23)C1 (configuration not stated) returned D2 PAM-1 -2, D2 PAM-2 5, D2 antagonist 47*, D2 ag-1 0 and D2 ag-2 -1.
CC(C(=O)OCC(=O)Nc1ccccc1OC(F)F)N1C(=O)C2CC=CCC2C1=O (configuration not stated) was read as D2 PAM-1 -6 and D2 ag-2 -2.
Screening CC(=O)Nc1sc(N/N=C\c2ccco2)nc1-c1cccs1 returned D2 PAM-1 78*, D2 PAM-2 -10, D2 antagonist 9, D2 ag-1 1 and D2 ag-2 inconclusive.
For O=C(CSc1nc2nc[nH]c2c(=O)[nH]1)NC1CCCCC1 the results were D2 PAM-1 -10, D2 PAM-2 -6, D2 antagonist 48*, D2 ag-1 1 and D2 ag-2 -3.

Assay outcomes: PubChem BioAssay, National Center for Advancing Translational Sciences (NCATS)
